UHRF1 binding: UHRF1 methyl-DNA binding inhibition | inhibition, % at 4.4 µM | UHRF1 binding to methylated oligo, TR-FRET | Q96T88 | AID 687016 | actives 0.75% (n = 370,000); in the data active = inhibition above about 21%;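 also: UHRF1 SRA domain binding a hemimethylated CpG hairpin DNA probe; 0% = median of test compound wells and 100% = reference inhibitor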
proKLK7 act: proKLK7 (human) activation, primary screen | purified proKLK7, EDANS-DABCYL substrate fluorescence; 100% is mature enzyme control, 0% vehicle | activation, % at 7 µM | actives 0.9% (n = 370,000);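 active = activation above the mean of all tested compounds plus 3 SD, computed per campaign excluding outliers beyond control limits, cut at about 13% in these data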
LEDGF integ inh: blocks HIV-1 LEDGF/p75-dependent DNA integration | inhibition, % at 3.7 µM | TR-FRET IN-LEDGF/p75 DNA integration, Eu/Cy5 | actives 0.64% (n = 370,000);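 active = inhibition above the screen-wide mean plus 3 SD, cut at about 13% in these data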;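 also: signal is the Cy5 over europium emission ratio at 671 and 618 nm; 0% = plate median of compound wells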
MBD2 DNA inh: blocks human MBD2 binding to methylated DNA; Q9UBB5; TR-FRET, MBD2 binding to methylated oligonucleotide; inhibition, % at 4.4 µM; actives 0.31% (n = 370,000); AID 686964; in the data active = inhibition above about 13%
Neddyl block: blocks human cullin neddylation; P61081+Q13564; TR-FRET cullin neddylation, biochemical; calls only at 25 µM; actives 0.58% (n = 360,000); in the data active = inhibition above about 36%
Target sequence (P61081 whole entry, looked up): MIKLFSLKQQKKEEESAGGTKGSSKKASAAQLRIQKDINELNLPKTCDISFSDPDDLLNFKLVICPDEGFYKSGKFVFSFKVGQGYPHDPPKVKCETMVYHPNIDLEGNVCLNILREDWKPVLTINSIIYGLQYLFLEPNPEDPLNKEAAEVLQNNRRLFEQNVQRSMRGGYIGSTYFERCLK
Target sequence (Q13564 whole entry, looked up): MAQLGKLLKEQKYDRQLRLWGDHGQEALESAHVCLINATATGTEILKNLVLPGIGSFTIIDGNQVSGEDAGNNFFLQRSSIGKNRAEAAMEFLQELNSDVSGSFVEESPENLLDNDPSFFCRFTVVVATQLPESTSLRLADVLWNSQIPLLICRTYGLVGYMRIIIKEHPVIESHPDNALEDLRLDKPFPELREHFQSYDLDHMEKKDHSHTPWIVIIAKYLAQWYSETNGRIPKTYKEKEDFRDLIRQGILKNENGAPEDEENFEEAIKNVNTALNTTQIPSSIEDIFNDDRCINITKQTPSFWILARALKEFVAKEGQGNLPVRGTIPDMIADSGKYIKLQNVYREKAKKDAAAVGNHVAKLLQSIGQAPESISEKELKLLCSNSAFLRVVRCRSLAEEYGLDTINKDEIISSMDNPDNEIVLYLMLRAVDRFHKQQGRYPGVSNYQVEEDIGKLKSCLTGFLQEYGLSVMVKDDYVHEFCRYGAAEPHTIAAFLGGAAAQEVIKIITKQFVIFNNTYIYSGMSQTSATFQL
Rin1 Abl inh: blocks binding of human Rin1 to Abl; P00519+Q13671; TR-FRET Rin1/Abl binding, biochemical; inhibition, % at 7.35 µM; actives 0.4% (n = 360,000); in the data active = inhibition above about 5%, passing the limit was not always enough
* hit, by the source's call; i = inactive; x = not tested or not shown; + = active, no number. A selection: hits, their analogues and other compounds. The true share with any hit is near 3.1%.

SMILES	UHRF1 binding	proKLK7 act	LEDGF integ inh	MBD2 DNA inh	Neddyl block	Rin1 Abl inh
COC(=O)[C@@]12C[C@@H](CC(=O)NCC3CCCCC3)C(=O)N(Cc3ccco3)C1=CCC(C)(C)C2	-1	0	-2	-5	i	x
O=C(CBr)c1ccc([N+](=O)[O-])c(CS(=O)(=O)c2ccc(Cl)cc2)c1	70*	0	-3	-7	i	-1
CN1C2=N[C@@H](c3ccc4c(c3)OCO4)CC(=O)N2/C(=C\c2ccccc2)[C@H]1c1ccccc1	-2	x	1	2	x	x
N#C/C(=N/Nc1ccc(OC(F)(F)F)cc1)C(N)=S	31*	0	-4	3	i	-6
Cc1ccc(/C=N/NC(=S)NCCc2ccccc2)s1	-6	-21	4	1	+	4
Nc1cccc2c(O)cccc12	2	-2	-6	-6	+	0
Cc1[nH]c2ccccc2c1/C=N/NC(=O)c1cc(C(C)C)[nH]n1	25*	1	-3	2	i	-5
COc1ccccc1NC(=O)N1CCN(c2ccc3nncn3n2)CC1	24*	0	1	7	i	0
Nc1sccc1C(=O)c1ccc(Cl)cc1	30*	0	0	-7	i	-2
CC1CN(C(=O)c2ccc(NS(=O)(=O)c3ccc(C(C)(C)C)cc3)cc2)CC(C)O1 (stereo not drawn)	0	0	-3	-1	i	-1
O=C1c2ccccc2C(=O)N1/N=C/c1ccc(O)c(O)c1O	x	x	x	x	i	65*
COc1cc(C(=O)N2CCN(C(=O)CC(C)C)CC2)cc(OC)c1OC	31*	-1	-3	9	i	1
CC(C)Nc1ncnc2c1ncn2[C@H]1CN(Cc2ccc(Cl)cc2)C[C@@H](CO)O1	3	0	-2	0	i	6
O=[n+]1cc(-c2ccccc2)n([O-])c2c1CCC2	21*	0	0	5	i	0
COc1cc(NC(=O)CCc2nnc3ccc(N4CCCC4)nn23)cc(OC)c1OC	23*	0	0	7	i	0
COc1cc(C2=NOC(C(=O)Nc3c(C)n(C)n(-c4ccccc4)c3=O)C2)cc(OC)c1OC (stereo not drawn)	24*	0	3	13	i	0
COc1cccc2c1C(=N)c1c(O)c3c(c(O)c1C2=O)CC(O)(C(C)=O)CC3OC1CC(N)C(O)C(C)O1 (stereo not drawn)	x	x	x	x	i	-18
Cc1ccc(C(=O)Nc2nc3ccccc3n2CCN2CCCC2)cc1	6	-1	7	8	i	-1
CCOc1ccc(OCCC(=O)Nc2ccc(F)cc2C)cc1	-1	0	-8	-4	i	-2
Cc1ccc(CNc2ncnc3c2cnn3C2CCCCO2)cc1 (stereo not drawn)	3	0	-3	2	i	4
O=C(C[C@@H]1C[C@@H]2c3cc(NS(=O)(=O)c4ccc(F)cc4)ccc3O[C@@H]2[C@H](CO)O1)NCc1ccc(Oc2ccccc2)cc1	23*	1	2	10	i	7
Cc1ccc(S(=O)(=O)N2CCCN(C(=O)c3cc4ccccc4[nH]3)CC2)cc1	-1	0	-1	-3	i	-2
CCN1c2ccccc2-c2nc3ccccc3n2C1c1ccncc1 (stereo not drawn)	4	2	1	2	i	-1
CCS(=O)(=O)CCSc1nc2c(cc1C#N)CCCC2	1	0	-1	-1	i	5
Cc1cc(C(=O)OCC(=O)Nc2cccc(S(N)(=O)=O)c2)c2ccccc2n1	23*	-1	2	-2	i	-4
SMILES	UHRF1 binding	proKLK7 act	LEDGF integ inh	MBD2 DNA inh	Neddyl block	Rin1 Abl inh
COc1ccc(S(=O)(=O)Nc2ccccc2C(=O)NCc2cccnc2)cc1C	0	-4	1	-7	+	3
COc1ccc2[nH]c3c(c2c1)CCN1C(=O)C(CC(=O)NC/C=C(\C)CCC=C(C)C)C[C@H](C(=O)N2CCOCC2)[C@@]31CCC1CCCC1 (stereo partly drawn)	-1	0	-1	-4	i	0
CCCOc1ccc(C(=O)NNC(=S)NC(=O)c2ccco2)cc1	2	0	0	-3	+	-1
COc1ccc(OC)c(/C=N\NC(=O)c2ccc(-c3ccccc3)cc2)c1	-2	-2	3	-3	x	0
O=C(NC1CCCC1)C(c1ccc(F)cc1)N(Cc1ccccc1Cl)C(=O)CCl (stereo not drawn)	-2	0	1	0	i	2
COc1cc2c(cc1OC)C(C(=O)N(C)Cc1ccccc1)C(c1cccnc1)N(C)C2=O (stereo not drawn)	38*	1	3	3	i	3
C/C=C/c1cccc(-c2nc(C(=O)NC3Cc4ccccc4C3)cc3c2[C@@H](CCO)N(C(C)=O)C3)c1	0	0	-2	-1	i	x
CCO[C@@H]1OC(C(=O)O)=C[C@H](c2ccc(C(F)(F)F)cc2)[C@H]1CCCO	77*	0	2	-4	i	0
CCc1ccc(S(=O)(=O)Nc2ccc(-c3ccc4nncn4n3)cc2)s1	23*	0	-4	0	i	-2
CCOc1ccc(-c2cc(CCCC(=O)NCc3ccc(C)cc3)no2)cc1	29*	1	2	1	i	2
Nc1cccc(C(=O)OCC(=O)Nc2cccc3c2C(=O)c2ccccc2C3=O)c1	-1	0	-1	2	i	-1
CC1NC(=O)NC1CCCCCC(=O)NCCc1ccccc1 (stereo not drawn)	2	0	78*	-1	i	83*
Cc1ccccc1N/C(SCc1ccc(Cl)cc1)=C(/C#N)C(=O)NCc1ccco1	22*	0	3	6	i	4
COc1cc2c(C#N)c(N3CCCC3)nc(N)c2c(N)n1	-17	-2	-1	-11	i	-2
COc1ccc(CC(=O)N2CCN(c3ccc(C4=NNC(=O)CC4C)cc3)CC2)cc1 (stereo not drawn)	1	3	3	-3	+	-7
COC(=O)C=CSC(=S)C1CCCC1=N (stereo not drawn)	-4	0	1	-3	i	1
N#CC12COC3(CCCCC3C1(C#N)C#N)OC2=N (stereo not drawn)	5	4	9	5	+	-2
CCc1ccc(C(=O)C[n+]2cccc3cc(OC)ccc32)cc1	-3	1	-3	-4	i	-3
O=C1C(Cl)=C(N2CCCCC2)C(=O)C(Cl)=C1c1cnc(N2CCCCC2)s1	x	x	x	x	i	5
Cc1cccc(N2CCN(S(=O)(=O)c3ccc(Cl)nc3)CC2C)c1 (stereo not drawn)	1	0	0	4	i	2
CCOC(=O)C1CCCN(C(=O)c2ccc3ccccc3c2)CC1 (stereo not drawn)	-2	0	3	2	i	-4
O=C(c1cccc(S(=O)(=O)Nc2ccccc2Cl)c1)N1CCN(c2ccccc2O)CC1	21*	0	-2	3	i	3
CCn1ccnc1CN1CCC(CO)(CCOc2ccccc2)CC1	7	0	-5	6	i	2

High-throughput results from PubChem BioAssay.
